High-throughput results from PubChem BioAssay.
This is a sample that favours compounds with a hit; in the whole collection about 3.2% have one here.
Tau fil binding: binds recombinant human tau filaments; P10636; Potency, µM (top dose mostly 57.1 µM), for inactives: at the highest dose activity change, negative = inhibition; AID 596; actives 2% (n = 71,000); recombinant tau filaments, thioflavin S fluorescence, 15 h; filaments grown with octadecylsulfate alongside compound;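 also: potency is read from the fitted curve at half-maximal effect; % is scaled to controls: 0 for no effect and ±100 for the full control effect; actives lower thioflavin S fluorescence by blocking filaments or displacing dye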
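Read-out: ThS fluorescence, 450 nm excitation/510 nm emission; lower signal marks blocked filament formation or displaced dye. Tau at 1 uM with 30 uM ODS, 10 uM ThS, 5 mM DTT, 100 mM NaCl, 10 mM HEPES pH 7.4; 15 h, 37 C.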
Epigenetic mod: derepresses silenced GFP locus in mouse C127i cells | mouse C127i GFP locus derepression, cytometry, 30 h | Potency, µM (titrated, usually from 46.1 µM), for inactives: at the top dose GFP derepression (activation) | actives 0.09% (n = 68,000) | AID 597; also: % of control where 0% means no effect
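Locus derepression in mouse mammary C127i cells whose integrated CMV-GFP reporter is normally silent; GFP expression after 30 h compound treatment was quantified by counting fluorescent cells.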
Ub-GFP proteasome: inhibits proteasome, raising ubiquitin-GFP reporter fluorescence; Ubiquitin-GFP reporter cells, proteasome inhibition, GFP fluorescence; response scale: untreated = 0%, 10 µM MG-132 = 100%; Potency, µM (doses to about 45.9 µM), for the others: at the highest dose activation (GFP accumulation), most hits filed as activators; 67,000 tested, under 10 active; AID 526; active = well fitted activation curve with a large enough effect, not every such curve was filed as active; inconclusive = small, poorly fitted or top-dose-only effect, or another doubt; inactive = no such curve, though single readings can be large or run the other way; also: potency is read from the fitted curve at half-maximal effect
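Proteasome block read as GFP accumulation: ubiquitin(G76V)-GFP U2OS cells exposed to compound (2.9 nM–46 uM) for 4 hr at 37 C. Normalization used untreated cells as 0% and 10 uM MG-132 as 100%; concentration-response curves fitted.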
15-hLO inh: blocks human 15-lipoxygenase activity; purified 15hLO-1, xylenol orange hydroperoxide absorbance; Potency, µM (doses to about 57.1 µM), without a hit: top-dose activity change, negative = inhibition, most hits filed as inhibitors; actives 1.4% (n = 74,000); also: potency is read from the fitted curve at half-maximal effect; % is scaled to controls: 0 for no effect and ±100 for the full control effect; nearly all actives have a fitted effect of over 55% in size
Target sequence (P16050 whole entry, looked up): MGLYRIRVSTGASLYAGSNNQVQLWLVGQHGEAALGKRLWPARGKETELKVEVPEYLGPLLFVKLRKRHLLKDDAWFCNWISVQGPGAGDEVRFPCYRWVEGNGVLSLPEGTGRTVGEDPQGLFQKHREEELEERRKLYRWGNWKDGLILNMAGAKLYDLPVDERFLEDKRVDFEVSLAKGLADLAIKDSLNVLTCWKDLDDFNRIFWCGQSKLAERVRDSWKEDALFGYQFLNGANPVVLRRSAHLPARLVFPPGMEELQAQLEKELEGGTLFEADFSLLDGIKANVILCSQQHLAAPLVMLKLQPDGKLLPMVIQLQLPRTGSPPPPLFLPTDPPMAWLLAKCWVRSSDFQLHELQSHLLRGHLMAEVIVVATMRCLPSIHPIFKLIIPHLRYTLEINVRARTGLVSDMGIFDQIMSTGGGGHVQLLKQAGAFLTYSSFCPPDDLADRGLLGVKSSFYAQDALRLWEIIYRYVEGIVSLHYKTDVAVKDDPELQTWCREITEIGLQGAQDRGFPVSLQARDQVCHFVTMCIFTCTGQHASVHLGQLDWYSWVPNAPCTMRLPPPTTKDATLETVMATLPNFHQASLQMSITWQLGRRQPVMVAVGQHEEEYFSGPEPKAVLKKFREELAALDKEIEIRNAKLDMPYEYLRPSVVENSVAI
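Hydroperoxide formed from arachidonic acid (50 uM) by purified human 15hLO-1 (40 nM) oxidizes ferrous iron, and the ferric-xylenol orange complex is read at 573 versus 405 nm. Compounds were preincubated 15 min; reaction ran 6 min at room temperature.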
HBB splice mod: hemoglobin beta splicing modulation | HBB splicing reporter cell assay, activation; EGFP reporter with mutant IVS2-654 intron; response scale: normalised to 500 nM splice-correcting PNA | Potency, µM (top dose mostly 46.1 µM), without a hit: at the highest dose activation, actives largely listed as activators | actives 0.06% (n = 65,000) | AID 925; also: potency is read from the fitted curve at half-maximal effect; 0% is about no effect
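HeLa cells stably expressing EGFP interrupted by mutant beta-globin intron 2 (IVS2-654), 500/well in 2% FCS. Treated with compound for 2 days at 37C. Splicing correction scored as total well GFP intensity (488 nm excitation, 500-520 nm emission); 500 nM antisense PNA served as control.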
DNA Pol III inh: inhibitors of bacterial DNA polymerase III holoenzyme. reconstituted DNA polymerase III holoenzyme replication, biochemical. Potency, µM (titrated, usually from 57.1 µM), without a hit: at the highest dose activity change, negative = inhibition. actives 0.25% (n = 71,000). AID 603; also: potency is read from the fitted curve at half-maximal effect; % is scaled to controls: 0 for no effect and ±100 for the full control effect
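Reconstituted *E. coli* holoenzyme (0.35 nM Pol III, 1 nM beta, 154 nM SSB, 2 nM primase) was preincubated with compound for 15 min at RT. Synthesis on 1.4 nM ssM13Gori ran 35 min, then was stopped with PicoGreen/EDTA and read as dsDNA fluorescence.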
* marks the source's active call; other numbers are inactive results; i = inactive; ? = inconclusive; / = no result shown; ! = not confirmed by another sample; [ ] = dose if it differs, or a comment. Unless noted, calls follow the shape of the dose curve; as a rule, active = well fitted curve in the direction sought with a large enough effect; inconclusive = small, poorly fitted or top-dose-only effect, or another doubt; inactive = no such curve, though single readings can be large; an effect the other way counts as inactive or inconclusive.

SMILES | Tau fil binding | Epigenetic mod | Ub-GFP proteasome | 15-hLO inh | HBB splice mod | DNA Pol III inh
COc1cccc(/C=C/C2=CC3(C)CC2(C)C(c2cccc(OC)c2)CC3=O)c1 (stereo unspecified) | / | / | / | 0%[11.4 µM] | 0%[9.22 µM] | /
O=c1c(-c2ccccc2)nc2cncnc2n1Cc1ccccc1Cl | ? | 14%[9.22 µM] | 6% | 4% | 0% | -11%
Cc1cc(CCC(=O)O)c(C)cc1CCC(=O)O | / | -3%[20.6 µM] | / | / | / | /
Cc1cc2cc(CNC(=O)c3ccc4c(c3)OCO4)ccc2n1C | ? | 6% | 9% | 20µM* | -1% | -8%
CCC(=Nc1ccc(N)cc1)C1=C(O)C(C(=O)OC)C(C)(C)CC1=O (stereo unspecified) | 16µM* | 7% | 2% | -21% | -1%[57.5 µM] | -7%
COc1ccc(/C=C(\C#N)C(N)=O)cc1OC | -12%[11.4 µM] | 7%[9.22 µM] | -7%[9.17 µM] | 3%[11.4 µM] | 1%[9.22 µM] | 1%[11.4 µM]
Oc1ccc2c(c1)oc1cc(O)ccc12 | -19% | 5% | -1% | 13µM* | -5% | -1%
Cc1cccc2cc3c(nc12)SC(=NCC1CCCO1)N(Cc1ccco1)C3 (stereo unspecified) | ? | 3.2µM* | 7% | 10µM* | 0%[57.5 µM] | -22%
Cc1cccc(C)c1OC[C@@H](N)C(C)C | -5% | 1% | 0% | 6% | -1% | -8%
O=c1c2cc(Cl)ccc2oc2nc3n(c(=O)c12)CCCS3 | 13µM* | 0% | 0% | -3% | 1%[1.84 µM] | 0%
Cc1cc(C)cc([N+](=O)[O-])c1 | 7% | / | / | -4% | 0% | 10%
COc1ccccc1CNc1nc(-c2cccnc2)nc2ccccc12 | 10% | -2%[9.22 µM] | -2% | 25µM* | 0% | -2%
O=S(=O)(Nc1ccc2c(c1)OCO2)c1ccc(Br)s1 | 20µM* | 3% | 5% | 25µM* | 0% | 3%
C=CCc1cccc(CNc2nc3ccccc3n2CCN2CCOCC2)c1O | 25µM* | 6% | 3% | 5% | -1% | -3%
O=C(CC(=O)c1cc(Cl)ccc1O)c1ccccc1 | 25µM* | 9% | 8% | ? | -2%[9.22 µM] | 0%
COc1ccc(CN(Cc2cc3cc4c(cc3[nH]c2=O)OCO4)C(=O)NC2CCCCC2)cc1 | 47% | 4% | 0% | 16µM* | 0%[57.5 µM] | -1%
O=c1c(-c2cc(F)cc(F)c2)nc2cnc(N3CCNCC3)nc2n1Cc1cccs1 | ? | -4%[9.22 µM] | 9% | -6% | 0% | -8%
COc1ccc(-c2cc(C(=O)N/N=C/c3ccc(O)cc3)[nH]n2)cc1 | / | / | / | -10% | / | /
[N-]=[N+]=Nc1ccc(C(=O)CSC[C@@H](NC(=O)CC[C@@H](N)C(=O)O)C(=O)NCC(=O)O)cc1 | 1% | -2% | 10% | 4% | 0% | -5%
O=C1C(C=Nc2ccccc2O)=C(O)c2ccccc21 | ? | 2% | -5% | -8% | 0% | -11%
CCCc1cc(=O)[nH]c(Nc2ccc(N3CCCCC3)cc2)n1 | 25µM* | 3% | -2% | -15% | 4% | -3%
FC(F)(F)c1cnc(Nc2ccc(N3CCOCC3)cc2)c(Cl)c1 | 32µM* | -2% | -1% | -5% | 0%[57.5 µM] | -13%
CO[C@@H]1/C=C\O[C@@]2(C)Oc3c(C)c(O)c4c(c3C2=O)C(=N[C@H]2CC[C@H](O)O[C@@H]2C)C=C(NC(=O)/C(C)=C\C(=O)[C@@H]2C[C@@H]2[C@@H](O)[C@H](C)[C@@H](O)[C@H](C)[C@H](OC(C)=O)[C@@H]1C)C4=O | 24%[11.4 µM] | 2%[9.22 µM] | -1%[9.17 µM] | 2µM* | 2%[9.22 µM] | 18%[11.4 µM]
O=C(Nc1ccc2c(c1)nc1n2CCOC1)c1ccco1 | -3% | -2% | / | 10% | 5%[0.369 µM] | -4%
COc1ccc2c(C(=O)CN(C)C3CCCCC3)c[nH]c2c1 | 25µM* | 2% | 0% | -53% | -3%[57.5 µM] | -6%
SMILES | Tau fil binding | Epigenetic mod | Ub-GFP proteasome | 15-hLO inh | HBB splice mod | DNA Pol III inh
CC(C)CO/N=C1/C[C@@H](O)[C@@H](O)[C@@H]2[C@@H]3C(=O)N(c4cccc(Oc5ccccc5)c4)C(=O)[C@H]3CC[C@H]12 | / | / | / | -4%[11.4 µM] | 1%[9.22 µM] | /
CCS(=O)(=O)NCc1ccc2[nH]c3c(c2c1)CCCC3 | i | 2% | 0% | 0.4µM* | -1% | -6%
Brc1ccc(-c2nn3c(-c4ccco4)nnc3s2)o1 | -8% | 3% | 0% | 20µM* | 0% | 25µM*
N[C@@H](C(=O)O)[C@H](O)C(=O)O | -5% | -1% | 7% | / | 0% | -6%
Clc1cc(NCc2cccs2)ccc1N1CCOCC1 | ? | 8% | -5% | 4% | -4% | 2%
O=c1c(-c2cccc(Cl)c2)nc2cncnc2n1Cc1ccccc1Cl | 6.3µM* | 3%[9.22 µM] | -3% | 5% | 1% | -7%
Oc1ccc(Cl)cc1C=Nc1cnc2ccccc2c1 | -3%[11.4 µM] | -7%[9.22 µM] | -5%[9.17 µM] | 1%[11.4 µM] | 3%[9.22 µM] | -6%[11.4 µM]
N#C/C(=C\c1ccc(O)c(O)c1)C(=O)Nc1ccccc1 | 25% | 3% | -8% | 3.2µM* | 1% | -7%
COCCn1c(C)cc(C(=O)CSc2nnc3ccccn23)c1C | -1% | 4% | -9% | 4% | -1% | -6%
Cc1occc1-c1nnc(SCC(=O)c2cc3ccccc3oc2=O)o1 | 10µM* | 2% | 3% | 13µM* | -3%[57.5 µM] | ?
